# Experimental data as given in PubChem BioAssay AID1851 (National Center for Advancing Translational Sciences (NCATS), 2009).
# In all, about 16,000 compounds went through this assay and about 5,700 (36%) were called active. Another 24% or so got no clear call; they are omitted. The list shows a part of the results. Values without a mark were called inactive. The call rests on the fitted dose curve; in most records, active means well fitted curve in the direction sought with a large enough effect; inconclusive means small, poorly fitted or top-dose-only effect, or effect the other way; inactive means no such curve, though single readings can be large or run the other way.
# Biological target: Cytochrome P450 1A2 (Homo sapiens) (UniProt P05177)
# Sequence (P05177 whole entry, looked up): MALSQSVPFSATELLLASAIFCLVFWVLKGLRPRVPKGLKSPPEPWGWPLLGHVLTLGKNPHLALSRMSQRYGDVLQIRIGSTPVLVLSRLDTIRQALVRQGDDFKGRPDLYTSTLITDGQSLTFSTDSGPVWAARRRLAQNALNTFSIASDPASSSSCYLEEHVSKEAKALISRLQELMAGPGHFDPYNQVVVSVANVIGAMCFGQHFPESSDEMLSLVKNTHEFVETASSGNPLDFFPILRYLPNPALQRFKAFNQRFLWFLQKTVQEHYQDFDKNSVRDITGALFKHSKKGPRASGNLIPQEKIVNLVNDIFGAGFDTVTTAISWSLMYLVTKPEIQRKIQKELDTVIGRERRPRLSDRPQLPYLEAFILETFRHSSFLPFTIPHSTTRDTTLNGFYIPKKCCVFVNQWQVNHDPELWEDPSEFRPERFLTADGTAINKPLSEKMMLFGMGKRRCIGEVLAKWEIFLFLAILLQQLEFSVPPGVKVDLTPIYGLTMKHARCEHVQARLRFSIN
# Experiment: Cytochrome panel assay with activity outcomes
# Conditions: recombinant CYP, pro-luciferin dealkylation, luminescence, p450-cyp1a2; series mostly up to 57.1 µM
# On the % scale 0 is the no-effect control and ±100 the full control effect.
SMILES,"activity, negative = inhibition",AC50
COc1ccc2c(C)cc(N3CCOCC3)nc2c1,–,2510 nM (active)
CCC(=O)Nc1cccc(C(=O)/C=C/c2ccccc2)c1,–,1000 nM (active)
COc1cc([C@@H](O)CO)ccc1OS(=O)(=O)O,–,inactive
S=C(Nc1ccc2cn[nH]c2c1)Nc1ccc2cn[nH]c2c1,–,126 nM (active)
COc1ncc2nc(-c3cn(C)c4ccccc34)c(=O)n(CCC#N)c2n1,–,5010 nM (active)
Cc1ccc2c(CC(=O)OCc3cc(=O)n4c(n3)sc3ccccc34)coc2c1,–,8910 nM (active)
CS(=O)(=O)Nc1cccc(-c2nccc(Nc3ccc(F)cc3)n2)c1,–,126 nM (active)
CNc1ncnc2ccc(-c3ccccc3C#N)cc12,–,1000 nM (active)
N#Cc1c(-c2ccccc2)cc(C2CC2)nc1SCC(=O)c1cccs1,–,562 nM (active)
Clc1ccc([C@H](Cn2ccnc2)OCc2csc3c(Cl)cccc23)c(Cl)c1,–,6310 nM (active)
Cc1cccc(C(=O)NN(C)c2nc(-c3ccccc3)nnc2C(F)(F)F)c1,–,inactive
COc1ccccc1NC(=S)NNC(=O)c1c(Cl)c(C)nn1C,–,inactive
O=C(Nc1ccc2ccccc2c1)c1onc2c1CCCC2,–,4470 nM (active)
CC(C)(C[C@@]1(C)NC(=O)NC1=O)OCc1ccccc1,-12.1% [at 2.29 µM],–
O=c1c2ccccc2nc2n1CC/C2=C\c1ccccc1[N+](=O)[O-],–,3160 nM (active)
O=c1c(-c2ccc(F)cc2)nc2cnc(N3CCNCC3)nc2n1Cc1ccc(F)cc1,–,15800 nM (active)
CC(C)[C@@H]1NC(=O)[C@H](CCCCN)NC(=O)[C@H](Cc2c[nH]c3ccccc23)NC(=O)[C@H](Cc2ccc(O)cc2)NC(=O)[C@H](C)N(C)C(=O)[C@H](Cc2ccccc2)NC1=O,–,inactive
CC(C)(C)OC(=O)[C@H]([C@@H]1N[C@@H](C(=O)O)C(C)(C)S1)N1C(=O)c2ccccc2C1=O,-1.41% [at 2.29 µM],–
O=S(=O)(NCCNC/C=C\c1ccc(Br)cc1)c1cccc2cnccc12,–,2000 nM (active)
O=c1c2ccccc2c(-c2ccccc2)nn1-c1ccc(Cl)c(Cl)c1,–,126 nM (active)
Cc1cc(C)c2nc(-c3ccccn3)cc(C(=O)Nc3ccc(S(=O)(=O)Nc4cc(C)on4)cc3)c2c1,–,inactive
Cc1nc2cnc(N3CCN(C)CC3)nc2n(C)c1=O,–,12600 nM (active)
COc1ccccc1-c1cc(NCc2cccnc2)ncn1,–,316 nM (active)
Nc1nnnn1/N=C\c1ccc(Cl)c([N+](=O)[O-])c1,–,5010 nM (active)

SMILES,"activity, negative = inhibition",AC50
CCC/C=C(\CCC)C(NP(=O)(c1ccccc1)c1ccccc1)c1ccc(C(F)(F)F)cc1 (stereo unspecified),–,inactive
Cc1ccsc1-c1nc(-c2ccccc2)c(-c2ccccc2)[nH]1,–,1120 nM (active)
O=C(Nc1ccc([N+](=O)[O-])cc1Cl)c1cc(Cl)ccc1O,–,1260 nM (active)
O=C(c1cccc(F)c1)N1CCC2(CCCN(Cc3cc(C(F)(F)F)cc(C(F)(F)F)c3)C2)CC1,–,inactive
Cc1nn(C)cc1C(C(=O)NC1CCCCC1)N(C(=O)Cc1cccs1)c1ccc(C(C)C)cc1 (stereo unspecified),–,inactive
CCOc1cc(C)c(S(=O)(=O)Nc2ccc3cn[nH]c3c2)cc1C,–,178 nM (active)
Cc1cccc(CNc2cc(-c3ccccc3CN(C)C)ncn2)c1,–,25100 nM (active)
N[C@@H](Cc1ncccn1)C(=O)O,-7.74% [at 11.4 µM],–
Nc1c(-c2ccccc2)cnn1-c1cccc([N+](=O)[O-])c1,–,3550 nM (active)
CCOc1ccc(C2=[N+]([O-])C(C)(C)N(O)C2(C)C)cc1,–,inactive
O=C(C=C1SCCS1)/C=C/c1ccco1,–,11200 nM (active)
O=C1OC2CC3CC1CC(O)(C3)C2 (stereo unspecified),–,inactive
CCOc1cc(/C=N/NC(=O)c2cc(C)[nH]n2)ccc1OC(=O)c1ccc([N+](=O)[O-])cc1,–,inactive
COCCNC(=O)CCn1c(=O)oc2ccccc21,–,inactive
COc1ccc(COC(=O)N/N=C2/C[C@@H](O)[C@@H](O)[C@@H]3[C@@H]4C(=O)N(c5cccc(Oc6ccccc6)c5)C(=O)[C@H]4CC[C@@H]23)cc1,-36.2% [at 11.4 µM],–
CCN1C(=O)[C@H]2[C@H]3[C@H](O)[C@H](O)C/C(=N/OCC(C)C)[C@H]3CC[C@@H]2C1=O,-1.29% [at 11.4 µM],–
COCC(=O)N1CCC2(CCCN(C(=O)Nc3ccccc3)C2)CC1,–,inactive
CN1CC(c2ccccn2)C2(SC(=S)N(Cc3ccccc3)C2=O)C12C(=O)Nc1ccccc12 (stereo unspecified),–,17800 nM (active)
CN(C)CCCN1CC(C(=O)O)CC1=O (stereo unspecified),–,inactive
CCNC(=S)NNC(=O)c1cc(C)on1,–,inactive
CC(C)N=c1cc2n(-c3ccc(Cl)cc3)c3ccccc3nc-2cc1Nc1ccc(Cl)cc1,–,inactive
COc1ccccc1CNc1ncnc2ccc(-c3ccc4c(c3)OCO4)cc12,–,794 nM (active)
CCn1c2ccccc2c2cc(NS(=O)(=O)c3ccccc3C)ccc21,–,3160 nM (active)
Cc1c(-n2cc(C(=O)c3cc(Cl)ccc3O)cc(C#N)c2=O)c(=O)n(-c2ccccc2)n1C,–,inactive

SMILES,"activity, negative = inhibition",AC50
CCOCCCNC(=O)C1CCN(S(=O)(=O)N2CC(C)CC(C)C2)CC1 (stereo unspecified),–,inactive
CN(C)c1ccc(-c2nccc(NCc3ccccc3)n2)cc1,–,1260 nM (active)
O[C@@H](c1cc([C@@]23C[C@H]4CC[C@@H]2C[C@H](C4)C3)nc2c(Cl)cc(Cl)cc12)[C@@H]1CCCCN1,-10.5% [at 2.29 µM],–
N#Cc1c(-c2ccccc2)cc(-c2ccccc2)nc1SCc1nnc(-c2ccccc2)o1,–,inactive
C[C@H]1CCCC2(CC[N+](C)(CCC[N+](C)(C)C)CC2)C1 (stereo partly specified),-9.21% [at 11.4 µM],–
CCN(CC)CCCCCCCCOC(=O)c1cc(OC)c(OC)c(OC)c1,–,inactive
CC(=O)N1CCC2(CC1)CN(Cc1ccccc1)C2,–,inactive
CCn1c(CNC(=O)COc2ccc(C(C)C)cc2)nnc1SCC(=O)Nc1cc(F)ccc1C,–,inactive
CCNc1ncc2nc(-c3cccs3)c(=O)n(C)c2n1,–,1580 nM (active)
O=S(=O)(c1ccccc1)N1CCC2(CCCN(c3cccc(-c4ccccc4)c3)C2)CC1,–,inactive
Cc1cc(=O)[nH]c(-n2[nH]c3c(c2=O)CCCC3)n1,–,inactive
N#Cc1cc(-c2ccc(Cl)cc2)cnc1Sc1ccc(F)cc1,–,112 nM (active)
CCOc1ccc(NC(=O)c2oc3ccccc3c2NC(=O)CC)cc1,–,2000 nM (active)
CC(=O)c1cccc(NC(=O)c2csc(-n3nc(C)cc3C(F)(F)F)n2)c1,–,3160 nM (active)
NCCNCC1CCNCC1,-3.59% [at 2.29 µM],–
CC(C)NC(=O)N1CCC2(CC1)CCN(C(=O)c1cccn1C)CC2,–,inactive
CCc1nc(SCC(=O)NCCc2ccccc2)c2oc3ccccc3c2n1,–,1580 nM (active)
CN1CCN(CC(=O)N2c3ccccc3Sc3cc4ccccc4cc32)CC1,-21.6% [at 2.29 µM],–
O=C(CCNS(=O)(=O)c1ccc2c(c1)CCC(=O)N2)NCc1ccc2c(c1)OCO2,–,inactive
CCCNC(=O)OC[C@@H]1O[C@H](CCO/N=C\C[C@H]2C=C[C@H](OC(C)=O)[C@@H](COC(C)=O)O2)C=C[C@@H]1Oc1ccc(OC)cc1,-4.67% [at 11.4 µM],–
Cn1c(=O)c(C(=O)CN2CCOCC2)c(N)n(Cc2ccccc2)c1=O,–,inactive
O=C(O)c1nn(-c2ccccc2-c2n[nH]c(=O)[nH]c2=O)c(=O)[nH]c1=O,-21.2% [at 11.4 µM],–
Cn1c(=O)c(-c2ccc(F)cc2)nc2cncnc21,–,158 nM (active)
Clc1ccc(-c2nnc(-c3cccc4ccccc34)o2)cc1Cl,–,2000 nM (active)

SMILES,"activity, negative = inhibition",AC50
Cn1c(C(F)(F)F)nc2c(=O)oc3ccccc3c21,–,158 nM (active)
COc1ccccc1OCCn1cc(C(=O)c2ccco2)c2ccccc21,–,2510 nM (active)
CCOCC(=O)Nc1c(C(=O)Nc2ccccc2OC)oc2ccccc12,–,398 nM (active)
Cc1nc2cnc(N3CCOCC3)nc2n(C)c1=O,–,6310 nM (active)
COc1ccc2cc3cc(C(=O)Nc4ccc5c(c4)OCO5)oc3nc2c1,–,501 nM (active)
O=C(CCCC(=O)OCC(=O)c1ccc(Cl)cc1Cl)Nc1cc(C(F)(F)F)ccc1Cl,–,2820 nM (active)
Cc1[nH]n(-c2ccc(S(=O)(=O)O)cc2)c(=O)c1N=Nc1ccccc1,-10.5% [at 11.4 µM],–
O=C(O)[C@@H](O)c1ccc(F)cc1,-12.3% [at 11.4 µM],–
Cc1ccc2nc(-c3ccccc3)cc(C(=O)NCCCn3ccnc3)c2c1,–,2820 nM (active)
CCCn1c(-c2ccccc2)nc2c(=O)n(C)c(=O)[nH]c21,–,inactive
C[C@@H](C[N+](C)(C)C)OC(N)=O,–,inactive
NC(Cc1ccccc1)=NCC(=O)O,-5.52% [at 11.4 µM],–
C=C(C)C1CC=C(C)/C(=N/NC(=O)c2ccc(NC(=O)c3cccc(C)c3)cc2)C1 (stereo unspecified),–,inactive
CS(=O)(=O)N(CC(=O)O)Cc1ccccc1,4.38% [at 11.4 µM],–
CC(C)(Oc1ccc([C@@H]2CC2(Cl)Cl)cc1)C(=O)O,–,inactive
Cn1c(=O)c(-c2ccccc2)nc2cnc(Oc3ccccc3)nc21,–,2000 nM (active)
Cc1ccc(NCCC(=O)c2ccc(Cl)cc2)cc1,–,251 nM (active)
Cc1cccc(C(=O)NC2CCN(C(=O)N3CCOCC3)CC2)c1,–,inactive
CCN(CC)S(=O)(=O)c1ccc2c3c(cccc13)C(=O)S2,–,1260 nM (active)
CC(=O)Nc1ccc(-c2nnc(SCC(=O)c3ccc4c(c3)Cc3ccccc3-4)n2C)cc1,–,11200 nM (active)
COc1ccccc1-c1nc(NCc2cccnc2)c2ccccc2n1,–,794 nM (active)
COCCn1nc2cc(C(=O)NCC34CC5CC(CC(C5)C3)C4)ccc2c1OC,–,inactive
CC(C)OC(=O)C1=C2SCC(=O)N2C(N)=C(C#N)C1,–,1260 nM (active)
Cc1ccc(S(=O)(=O)N[C@H](C(=O)O)C(C)C)cc1,-11% [at 11.4 µM],–
